# Experimental data reported in article PMC5540273 (PLoS ONE, 2017).
# What was measured:
# Conditions in all cases: concentration: 1 μM, replicates: in singlicate; n = 1
# PIM1 = test system: PIM1
# PIM2 = test system: PIM2
# PIM3 = test system: PIM3
# PIP5K1A = test system: PIP5K1A
# PIP5K1C = test system: PIP5K1C
# PIP5K2B = test system: PIP5K2B
# PIP5K2C = test system: T1, PIP5K2C
# T1 construct: gene PIP4K2C
# PKAC-alpha = test system: T2, PKAC-alpha
# T2 construct: gene PRKACA
# PKAC-beta = test system: T3, PKAC-beta
# T3 construct: gene PRKACB
# PKMYT1 = test system: PKMYT1
# PKN1 = test system: PKN1
# PKN2 = test system: PKN2
# PLK1 = test system: PLK1
# PLK2 = test system: PLK2
# PLK3 = test system: PLK3
# PLK4 = test system: PLK4
# PRKCD = test system: PRKCD
# PRKCE = test system: PRKCE
# PRKCH = test system: PRKCH
# PRKCI = test system: PRKCI
# 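Further: KINOMEscan kinase panel screen.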
SMILES,%Inh (PIM1) [%],%Inh (PIM2) [%],%Inh (PIM3) [%],%Inh (PIP5K1A) [%],%Inh (PIP5K1C) [%],%Inh (PIP5K2B) [%],%Inh (PIP5K2C) [%],%Inh (PKAC-alpha) [%],%Inh (PKAC-beta) [%],%Inh (PKMYT1) [%],%Inh (PKN1) [%],%Inh (PKN2) [%],%Inh (PLK1) [%],%Inh (PLK2) [%],%Inh (PLK3) [%],%Inh (PLK4) [%],%Inh (PRKCD) [%],%Inh (PRKCE) [%],%Inh (PRKCH) [%],%Inh (PRKCI) [%]
CC(C)(C)c1ccc(C(=O)Nc2cn3cc(-c4cccnc4)ccc3n2)cc1,32,12,44,0,17,18,53,13,33,19,25,22,0,16,24,15,36,4,0,26
Cc1ccc(NC(=O)Nc2cc(C(C)(C)C)nn2-c2ccccc2)cc1 [GSK1014915],0,0,0,0,29,12,3,0,0,14,53,0,0,0,0,0,0,0,5,28
Cc1ccc(C(=O)Nc2ccc(Nc3ccnc4cc(-c5ccccn5)ccc34)cc2O)cc1.Cl [GW440146],16,0,12,35,0,11,31,0,8,0,0,0,0,0,0,10,0,0,24,5
COc1cc2nccc(Nc3ccc(NC(=O)c4ccc(C)cc4)c(O)c3)c2cc1OC.Cl [GW440132],0,0,0,0,50,0,4,12,0,4,0,0,0,0,0,13,24,0,17,12
CS(=O)(=O)c1ccc(-c2nc3n(c2-c2ccncc2)CCC3)cc1 [SKF-105942],0,0,0,4,13,21,7,0,0,0,8,0,0,22,0,11,0,18,1,2
Cc1c(O)cccc1Nc1ccnc2ccc(C(F)(F)F)cc12.Cl [GW466413],8,0,0,32,11,0,30,0,3,39,0,0,0,0,0,0,0,0,28,0
COc1ccccc1CNC(=O)c1cc(C(=O)c2ccccc2C)c[nH]1 [GSK364507],0,0,0,0,26,8,25,0,0,0,0,0,0,0,0,100,0,1,6,3
Cn1ccc2ncnc(Oc3cccc(C(=O)Nc4ccccc4)c3)c21,1,0,14,0,0,17,8,8,0,16,0,0,0,0,0,2,2,0,0,0
CC(C)(C)c1ccc(C(=O)Nc2cn3cc(Cl)ccc3n2)cc1,0,13,0,0,44,0,48,8,0,0,0,1,13,0,1,0,4,13,2,100
Cc1cc(N2Cc3ccccc3C2)nc(Nc2ccc(S(=O)(=O)N3CCOCC3)cc2)n1.Cl [GSK1669917],14,0,0,0,75,10,0,0,0,21,0,0,0,8,0,0,0,3,10,17
CC(=O)Nc1nc2cnc(Nc3cc(NC(=O)c4cccc(CCC#N)c4)ccc3C)nc2s1,5,19,9,13,0,45,4,15,0,0,12,0,0,8,14,9,8,0,0,32
